About 4,200 (4.2%) of roughly 100,000 compounds were called active.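 Rule for the calls: active = single-dose well whose peak fluorescence ratio is a statistical outlier from its plate by either plate-standardised score or position-corrected B-score; inactive = the rest.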 This excerpt belongs to a sample that is enriched for actives.
Biological target: Voltage-dependent T-type calcium channel subunit alpha-1H (Homo sapiens) (UniProt O95180)
Experiment: Cav3.2 calcium influx blockers – cell-based, Fluo-4 calcium fluorescence, FDSS, MLSMR library, primary screen (AID 449739)
Conditions: Cav3.2-expressing cells, at 10 µM, hits give low values

Voltage-dependent T-type calcium channel subunit alpha-1H (Homo sapiens), sequence (O95180 whole entry, looked up): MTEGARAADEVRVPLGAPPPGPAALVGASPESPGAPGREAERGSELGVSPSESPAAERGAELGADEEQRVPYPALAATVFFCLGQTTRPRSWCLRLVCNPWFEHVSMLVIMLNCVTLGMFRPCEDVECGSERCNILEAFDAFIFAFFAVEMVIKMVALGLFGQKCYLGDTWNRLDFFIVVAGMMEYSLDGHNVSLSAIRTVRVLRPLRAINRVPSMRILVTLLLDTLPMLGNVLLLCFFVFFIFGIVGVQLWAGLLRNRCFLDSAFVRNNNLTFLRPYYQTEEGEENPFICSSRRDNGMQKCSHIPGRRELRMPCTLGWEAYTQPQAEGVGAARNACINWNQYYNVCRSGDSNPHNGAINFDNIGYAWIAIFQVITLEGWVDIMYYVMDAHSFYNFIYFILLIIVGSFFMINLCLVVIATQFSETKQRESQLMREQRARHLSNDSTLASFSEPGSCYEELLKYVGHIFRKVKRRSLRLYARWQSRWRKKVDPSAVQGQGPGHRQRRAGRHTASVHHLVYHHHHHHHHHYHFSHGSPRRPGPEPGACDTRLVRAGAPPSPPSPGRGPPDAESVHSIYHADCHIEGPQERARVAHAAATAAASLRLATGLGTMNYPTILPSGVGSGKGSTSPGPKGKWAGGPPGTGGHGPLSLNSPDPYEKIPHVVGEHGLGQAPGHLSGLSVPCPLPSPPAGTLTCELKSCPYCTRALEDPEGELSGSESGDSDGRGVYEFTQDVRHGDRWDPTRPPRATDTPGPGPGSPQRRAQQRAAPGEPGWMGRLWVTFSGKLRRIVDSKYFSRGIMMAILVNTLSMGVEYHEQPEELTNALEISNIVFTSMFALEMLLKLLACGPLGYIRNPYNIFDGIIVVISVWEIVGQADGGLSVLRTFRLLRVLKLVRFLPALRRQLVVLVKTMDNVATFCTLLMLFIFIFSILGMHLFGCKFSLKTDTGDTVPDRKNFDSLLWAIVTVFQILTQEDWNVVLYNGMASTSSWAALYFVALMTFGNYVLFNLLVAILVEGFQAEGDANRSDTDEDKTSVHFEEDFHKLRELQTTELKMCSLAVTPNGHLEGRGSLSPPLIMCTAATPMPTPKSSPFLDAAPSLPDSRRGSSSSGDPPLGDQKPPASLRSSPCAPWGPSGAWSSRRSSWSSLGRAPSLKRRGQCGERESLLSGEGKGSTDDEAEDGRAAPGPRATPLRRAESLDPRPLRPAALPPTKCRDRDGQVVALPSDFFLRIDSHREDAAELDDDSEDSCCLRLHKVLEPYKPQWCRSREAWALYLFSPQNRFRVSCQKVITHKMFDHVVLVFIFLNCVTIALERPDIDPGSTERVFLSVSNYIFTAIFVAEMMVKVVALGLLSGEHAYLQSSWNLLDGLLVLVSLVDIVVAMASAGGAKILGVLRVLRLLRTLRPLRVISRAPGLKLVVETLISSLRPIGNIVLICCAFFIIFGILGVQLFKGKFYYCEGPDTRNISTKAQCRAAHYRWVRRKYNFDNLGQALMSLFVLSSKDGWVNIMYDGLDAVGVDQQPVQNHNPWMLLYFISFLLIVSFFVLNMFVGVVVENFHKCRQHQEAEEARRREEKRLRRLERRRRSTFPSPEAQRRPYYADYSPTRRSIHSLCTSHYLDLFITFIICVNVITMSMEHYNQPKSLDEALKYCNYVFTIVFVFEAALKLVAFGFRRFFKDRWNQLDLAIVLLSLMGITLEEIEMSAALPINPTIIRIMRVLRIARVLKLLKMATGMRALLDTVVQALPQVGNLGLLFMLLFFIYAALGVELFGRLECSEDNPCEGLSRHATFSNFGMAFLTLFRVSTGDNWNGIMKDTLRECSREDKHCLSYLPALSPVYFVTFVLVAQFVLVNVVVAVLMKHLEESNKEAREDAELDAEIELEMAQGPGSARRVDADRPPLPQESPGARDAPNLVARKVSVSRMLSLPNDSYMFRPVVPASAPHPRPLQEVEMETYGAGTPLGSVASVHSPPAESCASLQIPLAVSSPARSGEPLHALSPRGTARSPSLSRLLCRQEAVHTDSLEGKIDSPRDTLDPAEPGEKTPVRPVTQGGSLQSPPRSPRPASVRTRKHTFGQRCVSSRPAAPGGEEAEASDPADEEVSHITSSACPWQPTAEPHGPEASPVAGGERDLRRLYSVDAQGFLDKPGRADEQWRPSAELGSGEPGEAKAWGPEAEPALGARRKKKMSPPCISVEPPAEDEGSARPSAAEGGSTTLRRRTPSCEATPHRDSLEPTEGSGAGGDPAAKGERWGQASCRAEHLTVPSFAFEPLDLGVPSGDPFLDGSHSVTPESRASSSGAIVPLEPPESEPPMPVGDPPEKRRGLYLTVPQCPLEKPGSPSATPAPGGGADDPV

Row | SMILES | B-score
1 | O=C(CSc1nnc(-c2cccs2)n1-c1ccccc1)NCc1ccco1 | 0.148 (inactive)
2 | CCn1c(Cc2ccccc2)nnc1SCC(=O)Nc1ccccc1 | 0.0752 (inactive)
3 | Cc1cccc(NC(=S)Nc2ccc(Br)cc2)c1 | -1.14 (inactive)
4 | CC/C=C/C(=O)N1CC2(CC(c3cccc(NC(=O)CC)c3)=NO2)C[C@H]1C(N)=O (some centres not stated) | 0.223 (inactive)
5 | Cn1c(=O)c2c(nc(SCC(=O)Nc3ccccc3N3CCCCC3)n2C)n(C)c1=O | -0.936 (inactive)
6 | O=C(O)C1=C[C@H](c2cccs2)C[C@H](OCCCCO)O1 | 0.408 (inactive)
7 | CCN(CC)S(=O)(=O)c1cc([N+](=O)[O-])ccc1NNC(=O)Nc1ccccc1 | -4.53 (active)
8 | Cc1cccc2cc(C#N)c(N3CCCC3)nc12 | -0.395 (inactive)
9 | CCCCOC(=O)Cn1c(=N)n(CCN(CC)CC)c2ccccc21 | 0.824 (inactive)
10 | C#CCOCCOCCOCCNc1nc(N2CCN(C(=O)[C@H](Cc3ccc(O)cc3)n3cc(C(N)CC(C)C)nn3)CC2)nc(N2CCN(C(=O)[C@H](CCC(=O)O)n3cc(C(N)[C@H](C)CC)nn3)CC2)n1 (some centres not stated) | -0.0524 (inactive)
11 | N#Cc1c(C(F)(F)F)cc(-c2ccccc2)nc1SCC(=O)N1CCOCC1 | 1.07 (inactive)
12 | Cc1ccc(CNC(=O)c2ccc3c(c2)S(=O)(=O)c2ccccc2C3=O)cc1 | 0.00734 (inactive)
13 | CCOC(=O)c1ccc(NC(=O)c2c(N)n(C)c(=O)[nH]c2=O)cc1 | -2 (inactive)
14 | Cc1nnc(NC(=O)CSc2nc(C3CCCCC3)nc3ccccc23)s1 | -0.12 (inactive)
15 | COc1ccc(-c2cn(-c3ccc(C)cc3)c(=O)n2CC(=O)Nc2ccc(OC)c(OC)c2)cc1 | -1.46 (inactive)
16 | Cc1ccc(N2C(=O)C(Cc3ccccc3)NC2=S)cc1 (configuration not stated) | 0.262 (inactive)
17 | Cc1ccc(Cn2c(C)nc3c(c2=O)c2nc4ccccc4nc2n3Cc2ccco2)cc1 | -6.69 (active)
18 | CCCCOC(=O)c1ccc(N2C(=O)CC(N3CCN(C/C=C/c4ccccc4)CC3)C2=O)cc1 (configuration not stated) | -6.05 (active)
19 | O=C1c2ccccc2NC(c2ccc(-c3cccc(Cl)c3)o2)N1O (configuration not stated) | -6.09 (active)
20 | Cc1nn(C)c(Oc2ccccc2)c1CCNS(=O)(=O)c1ccc(F)cc1 | -1.06 (inactive)
21 | COCCNC(=O)c1onc(CSc2cccc(C)c2)c1C(=O)O | 1.46 (inactive)
22 | CC(C)(C)n1nc(Cc2cccc3ccccc23)c(C#N)c1N | -1.32 (inactive)
23 | COc1ccc(C(c2nnnn2C2CCCCC2)N2CCN(c3ccccc3F)CC2)cc1 (configuration not stated) | -6.41 (active)

Row | SMILES | B-score
24 | CCCC(=O)Nc1c(O)c2ccccc2[nH]c1=O | -0.361 (inactive)
25 | CCOc1ccc(C(=O)NC2CCN(C(=O)Nc3ccccc3OC)CC2)cc1 | 1.41 (inactive)
26 | CC(=O)NS(=O)(=O)c1ccc(NC(=O)/C=C/c2ccccc2Cl)cc1 | -1.8 (inactive)
27 | CC[C@H](C)[C@@H](C(=O)N1CCNCC1)n1cc([C@@H](N)Cc2ccc(O)cc2)nn1 | 0.0182 (inactive)
28 | CCOc1ccc2nc(N3CCCN(C(=O)Nc4ccccc4C)CC3)c(C#N)cc2c1 | -4.45 (active)
29 | CCNC(=O)c1c(O)c2cccc3c2n(c1=O)CC3 | -0.155 (inactive)
30 | CN1CCN(S(=O)(=O)c2ccc(N3CCN(S(=O)(=O)c4cccs4)CC3)nc2)CC1 | 1.73 (inactive)
31 | Cc1nn(C)cc1/C=N/NC(=O)c1sc2ccccc2c1Cl | 2.17 (inactive)
32 | CCOc1cc(/C=C2/N=C(c3ccc(C(C)(C)C)cc3)OC2=O)cc(Cl)c1OS(C)(=O)=O | -1.04 (inactive)
33 | CCOC(=O)c1cc(NC(=O)c2ccc(Cl)cc2)c(=O)oc1-c1ccccc1 | -0.21 (inactive)
34 | O=C(C1=C[C@H](c2coc3ccccc3c2=O)C[C@H](OCc2ccc(CO)cc2)O1)N1CCOCC1 | 0.0258 (inactive)
35 | N#Cc1ccc(Oc2cc(C(F)(F)F)nc(-c3ccccn3)n2)cc1 | -0.0658 (inactive)
36 | C=CCn1c(COc2ccccc2)nnc1SCC(=O)NCC(=O)OCC | 0.062 (inactive)
37 | O=C(Nc1ccn(Cc2ccc(F)cc2)n1)c1ccncc1 | 0.582 (inactive)
38 | COc1cc(/C=C/CO)cc(OC)c1O[C@@H]1O[C@H](CO)[C@@H](O)[C@H](O)[C@H]1O | 0.144 (inactive)
39 | c1ccc(-c2nnc(SCc3nc4ccccc4[nH]3)o2)cc1 | -1.58 (inactive)
40 | COc1ccc(Nc2nc(Cl)nc(NCc3ccco3)n2)cc1 | -0.534 (inactive)
41 | CCOC(=O)CSC1=C(C#N)C(c2ccco2)C(C(=O)OCc2ccccc2)=C(C)N1 (configuration not stated) | -3.01 (inactive)
42 | CCN1CCN(CCCCOc2ccccc2F)CC1 | 0.893 (inactive)
43 | Cc1nnc(SCC(=O)N2CCN(c3ccccc3)CC2)n1-c1ccccc1 | 0.663 (inactive)
44 | CCOc1[nH]n(-c2ccc(Cl)cc2)c(=O)c1C=Nc1ccc(O)cc1 | -0.0117 (inactive)
45 | Nn1c(SCC(=O)NC(=O)NC2CCCC2)nnc1-c1ccccc1F | 0.0138 (inactive)
46 | NC(=O)CC[C@@H]1NC(=O)[C@H](CO)NC(=O)c2cc([N+](=O)[O-])cc(I)c2NCC[C@@H](C(N)=O)NC1=O | 0.984 (inactive)

Row | SMILES | B-score
47 | CC1Cc2ccccc2N1CC(=O)Nc1ccc2c(c1)OC(F)(F)O2 (configuration not stated) | -4.17 (active)
48 | O=C(NCc1ccco1)c1ccc(CS(=O)(=O)Cc2ccc(F)cc2)o1 | 1.27 (inactive)
49 | COc1ccc(C(=O)Nc2ccccc2C(=O)N/N=C/c2ccc(O)c(OC)c2)cc1 | 0.134 (inactive)
50 | COCC(C)NC(=O)c1ccc(-n2nc(C(F)(F)F)cc2-c2cccs2)cc1 (configuration not stated) | -0.0574 (inactive)
51 | CC(/C=C/C1(O)C(C)CC(=O)CC1(C)C)OC1OC(CO)C(O)C(O)C1O (configuration not stated) | 0.424 (inactive)
52 | COc1ccccc1-c1n[nH]c2c1[C@H](C)CC[C@H]2C(C)C | -2.06 (inactive)
53 | CC(=O)c1ccc2c(ccc3ccccc32)c1 | -0.705 (inactive)
54 | CCCCN1C(N)=NC[C@@H]1Cc1ccccc1 | -0.563 (inactive)
55 | CC1CCCN(Cc2nc3c(c(=O)n(C)c(=O)n3C)n2CC(=O)c2ccccc2)C1 (configuration not stated) | -0.792 (inactive)
56 | Fc1ccccc1COc1ccccc1CNCc1ccncc1 | 0.584 (inactive)
57 | O=C(COC(=O)C12CC3CC(CC(C3)C1)C2)NCc1ccco1 | -0.704 (inactive)
58 | C=C1CCN([C@H](C(=O)NCc2cc(OC)c(OC)c(OC)c2)C(C)C)S(=O)(=O)c2ccccc21 | 1.03 (inactive)
59 | CN(c1ccccc1)c1ccc(/C=c2\s/c(=C(/C#N)C(=O)C(C)(C)C)n(Cc3ccco3)c2=O)cc1 | -7.8 (active)
60 | CC(=O)Nc1ccccc1C(=O)C(=O)Nc1ccc(F)cc1 | 0.288 (inactive)
61 | O=C(NCc1ccccc1)C1=C[C@@H](c2ccccc2)C[C@@H](OCCCCO)O1 | 0.00916 (inactive)
62 | CCN(CC)c1ccc(NC(=O)c2ccc(Cl)nc2)cc1 | -0.986 (inactive)
63 | CCCCC1=CC2=CC(=O)C(C)(OC(=O)CC)C(=O)C2=CN1CCCOC(C)C (configuration not stated) | 0.761 (inactive)
64 | CC1CCN(C(NC(=O)c2ccco2)C(=O)c2ccccc2)CC1 (configuration not stated) | -1.33 (inactive)
65 | CC(C)C[C@H](NC(=O)Nc1cccc(C(F)(F)F)c1)C(=O)O | 0.25 (inactive)
66 | Cn1c(Cc2cccc3ccccc23)nnc1SCC(=O)N1CCN(c2cccc(Cl)c2)CC1 | -6.61 (active)
67 | O=C(CC1NCCNC1=O)Nc1ccc(Oc2ccccc2)cc1 (configuration not stated) | -5.21 (active)
68 | CC(C)(C)[C@H]1C=C(C(=O)NCc2ccccc2)O[C@@H](OCc2ccc(CO)cc2)C1 | -0.683 (inactive)
69 | N#Cc1ccc(-c2ccc(Cl)cc2)nc1Oc1ccc(F)cc1 | -0.421 (inactive)

Row | SMILES | B-score
70 | COC(=O)/C(=C\Nc1ccccc1)NC(=O)c1ccc(Cl)cc1Cl | -5.14 (active)
71 | CN(C(=O)CC(NC(=O)c1ccccc1)(c1ccccc1)c1ccccc1)c1ccccc1 | -8.96 (active)
72 | CCOC(=O)/C=C/c1ccc(C(F)(F)F)cc1S(=O)(=O)NC(C)(C)C | 0.0548 (inactive)
73 | CC(Oc1ccc2ccccc2c1)C(=O)NNC(=S)NC(=O)c1ccco1 (configuration not stated) | -7.25 (active)
74 | Clc1cccc(-c2nc3nc4ccccc4nc3n2Cc2ccco2)c1 | -2.21 (inactive)
75 | Cc1nc(C)c(-c2csc(NCCc3ccccc3)n2)s1 | -6.45 (active)
76 | O=C(CCNS(=O)(=O)c1ccccc1C(F)(F)F)NCc1ccc2c(c1)OCO2 | -0.223 (inactive)
77 | Cc1ccc(C(C(=O)NCc2ccco2)N(CC2CCCO2)C(=O)Cn2nnc3ccccc32)cc1 (configuration not stated) | 0.195 (inactive)
78 | COc1ccc(-c2[nH]nc(-c3ccccc3)c2-c2nc3ccccc3[nH]2)cc1 | -6.24 (active)
79 | CCOC(=O)c1ccccc1NC(=O)c1c(N)n(C)c(=O)[nH]c1=O | 1.01 (inactive)
80 | Cc1cc(C)cc(NC(=O)c2cccc(NC(=O)C3C4CC5OC(=O)C3C5C4)c2)c1 (configuration not stated) | -0.673 (inactive)
81 | COC(=O)c1cn(CC(=O)NCc2cccs2)c2ccccc12 | -0.599 (inactive)
82 | c1cncc(-c2nnc3n2C2(CCCCC2)Cc2ccccc2-3)c1 | 0.419 (inactive)
83 | Cc1ccc(S(=O)(=O)Oc2ccc(/C=N/NC(=O)c3c(Cl)cnn3C)cc2)cc1 | 0.419 (inactive)
84 | Nc1ccc(Nc2ccccc2)cc1 | 0.472 (inactive)
85 | COC(=O)c1ccc(NC(=O)CSc2nnc(Cc3cccn3C)n2-c2ccc(F)cc2)cc1 | -9.38 (active)
86 | CC1=C(C(=O)Nc2ccccc2)C(c2ccco2)C(C#N)=C(SCC(N)=O)N1 (configuration not stated) | -0.16 (inactive)
87 | O=C(Cc1ccc(S(=O)(=O)N2CCCC2)s1)NC1CCCCCC1 | 0.271 (inactive)
88 | O=C(CCCC(=O)N(CC(=O)NC1CCCC1)Cc1ccccc1Cl)Nc1ccccn1 | -1.66 (inactive)
89 | N#Cc1nc(Cc2ccccc2)oc1NCCc1ccccc1 | -6.7 (active)
90 | O=C(Cc1c[nH]c2ccccc12)OCCOC(=O)Cc1c[nH]c2ccccc12 | -6.55 (active)
91 | CC(C)(C)C(=O)Nc1ccc(C(=O)N/N=C/c2ccccc2OC(=O)c2ccc(Cl)cc2Cl)cc1 | -2.74 (inactive)
92 | CCN1CCN(C(=O)/C=C\C(=O)O)CC1 | -0.00536 (inactive)
